Hits are enriched below; roughly 8.9% of the tested compounds scored in any of these assays.
SW480 rereplic: A quantitative high throughput screen for small molecules that induce DNA re-replication in SW480 colon adenocarcinoma cells | SW480 DNA re-replication, Hoechst DNA content imaging, 48 h | Potency, µM (titrated, usually from 46.1 µM), for inactives: at the highest dose re-replication activation, hits mostly activators | actives 1.8% (n = 340,000) | AID 624297, 2012; also: potency is read from the fitted curve at half-maximal effect; % of control where 0% means no effect; nearly all actives have a fitted effect of over 55% in size
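Hoechst fluorescence of nuclei (405 nm excitation, 500-530 nm emission) measured by plate-scanning imager after 48 hr compound exposure at 37 C; re-replication scored as increased number of nuclei with elevated intensity.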
D3 ag: qHTS of D3 Dopamine Receptor Agonist: qHTS; D(3) dopamine receptor (Homo sapiens), P35462; D3R DiscoveRx beta-arrestin cells, luminescence, 90 min; max activation, %; actives 0.58% (n = 410,000); AID 652048, 2013; in the data active = max activation above about 30%; also: 0% is about no effect
Target sequence (P35462 whole entry, looked up): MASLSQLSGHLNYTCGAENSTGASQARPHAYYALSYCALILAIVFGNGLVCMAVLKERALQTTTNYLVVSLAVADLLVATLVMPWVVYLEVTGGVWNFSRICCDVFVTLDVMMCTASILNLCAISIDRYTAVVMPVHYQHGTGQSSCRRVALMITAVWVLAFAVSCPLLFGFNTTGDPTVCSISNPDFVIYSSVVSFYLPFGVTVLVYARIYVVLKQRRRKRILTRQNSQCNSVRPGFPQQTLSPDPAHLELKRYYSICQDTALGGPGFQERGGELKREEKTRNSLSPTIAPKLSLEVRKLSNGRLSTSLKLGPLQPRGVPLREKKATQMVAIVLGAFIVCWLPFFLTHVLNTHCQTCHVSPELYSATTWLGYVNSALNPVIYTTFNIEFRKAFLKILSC
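Agonist mode: compounds and dopamine controls were applied to plated cells for 90 min at 37 degrees C after an overnight attachment at 1500 cells/well. Luminescent read-out followed 30 - 60 minutes at room temperature with DiscoveRx detection reagent.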
KB-3-1 cytotox: qHTS assay for MDR1-selective chemotherapeutics: Primary screen using the parental adenocarcinoma cell KB-3-1. KB-3-1 viability, CellTiter-Glo ATP luminescence, 72 h. Potency, µM (titrated, usually from 46.1 µM), most hits filed as cytotoxic. actives 1.4% (n = 400,000); also: potency is read from the fitted curve at half-maximal effect; % is scaled to controls: 0 for no effect and ±100 for the full control effect; nearly all actives have a fitted effect of over 60% in size
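Cells are dispensed, compounds pinned in, plates held at 37 °C for 72 h, then CellTiter-Glo is added and luminescence read after 10 minutes. Cell line: parental KB-3-1 in phenol-red-free DMEM, 10% FBS.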
D3 antag: qHTS of D3 Dopamine Receptor Antagonist: qHTS; D3R cells, DiscoveRx beta-arrestin luminescence, antagonist mode; hits give low values; max response, negative = inhibition, %; actives 2.5% (n = 360,000); AID 652054, 2013; in the data active = max response below about -50%; inconclusive = no clear call, values can overlap the other calls; also: % is scaled to controls: 0 for no effect and ±100 for the full control effect
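Cells plated overnight at 1500 cells/well, then exposed to library compounds with dopamine controls for 90 minutes at 37 degrees C. DiscoveRx reagent added for 30–60 minutes at room temperature; luminescence read, quantitative HTS format.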
MCF10A rereplic: A quantitative high throughput screen for small molecules that induce DNA re-replication in MCF 10a normal breast cells. Potency, µM (highest dose often 46.1 µM), for the others: at the top dose activity, positive = re-replication, usual class: activators. MCF 10A DNA re-replication, Hoechst nuclear intensity, 48 h. actives 2.9% (n = 350,000); also: potency is read from the fitted curve at half-maximal effect; % of control where 0% means no effect; nearly all actives have a fitted effect of over 50% in size
KB-V1 MDR tox: qHTS assay for MDR1-selective chemotherapeutics: Primary screen using the drug-selected MDR subline cells KB-V1; KB-V1 MDR cells viability, CellTiter-Glo, 72 h; Potency, µM (highest dose often 46.1 µM), actives largely listed as cytotoxic; actives 3.4% (n = 400,000); AID 1347076, 2019; also: potency is read from the fitted curve at half-maximal effect; % is scaled to controls: 0 for no effect and ±100 for the full control effect; nearly all actives have a fitted effect of over 60% in size
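qHTS viability screen in drug-selected KB-V1 MDR cells: 72 h compound treatment at 37 degrees C, ATP luminescence end point.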
Starred values were filed as active, the others as inactive; i = inactive; ? = inconclusive; · = no result shown; [ ] = remark or other dose. Unless noted, calls follow the shape of the dose curve; as a rule, active = well fitted curve in the direction sought with a large enough effect; inconclusive = small, poorly fitted or top-dose-only effect, or another doubt; inactive = no such curve, though single readings can be large; an effect the other way counts as inactive or inconclusive.

SMILES	SW480 rereplic	D3 ag	KB-3-1 cytotox	D3 antag	MCF10A rereplic	KB-V1 MDR tox
Cc1cccc(NC(=O)C(=O)NCC(c2ccc3c(c2)OCO3)N2CCOCC2)c1C (stereo not drawn)	·	8.1	i	·	·	i
O=C(CCc1ccccc1)NC1CC(=O)N(c2ccccc2)C1 (stereo not drawn)	·	-8.3	·	·	·	·
CCOC(=O)N1CCN(c2nc(-c3cccc(OC)c3)cc(C(F)(F)F)n2)CC1	0.2%	4.0	i	-8.8	?	i
CNC(=O)C1CCCN(c2nnc(C)c3c(C)n(-c4ccccc4)nc23)C1 (stereo not drawn)	·	6.1	·	·	·	·
CCNC(=O)/C(C#N)=C/c1c(N2CCN(c3ccccc3)CC2)nc2c(C)cccn2c1=O	-1.2%	-26.2	i	-68.5*	0.1%	i
CCn1c(SCC(=O)Nc2ccc(N3CCOCC3)cc2)nnc1-c1ccc(OC)cc1	3.3%	4.2	i	3.2	-3.7%	16.4µM*
COc1ccc(-c2cn3cc(C)ccc3n2)cc1OC	-5.6%	-0.2	i	16.6	0.2%	6.51µM*
OC(COCC(F)(F)C(F)(F)C(F)(F)C(F)F)Cn1c2ccc(Cl)cc2c2cc(Cl)ccc21 (stereo not drawn)	?	16.9	?	22.8	17.7%	18.4µM*
O=C(O)c1ccc(Nc2c3ccccc3nc3ccccc23)cc1	?	4.0	i	9.8	20.6µM*	i
CC(C)C[C@@H](CN1CCC[C@H]1CN1C(=O)C(=O)NC[C@@H]1Cc1ccc(O)cc1)N1C[C@H](Cc2ccc(O)cc2)N(CC2CCCCCC2)C(=O)C1=O	·	2.2	?	0.0	·	i
Cc1nn(CCCC(=O)Nc2cc(Oc3ccc(F)cc3)cc([N+](=O)[O-])c2)c(C)c1[N+](=O)[O-]	1.3%	4.2	i	-12.2	0.2%	5.8µM*
CC(Oc1cc(Cl)ccc1Cl)C(=O)N/N=C\c1ccnn1C (stereo not drawn)	-7.3%	-4.0	i	5.2	13.5%	18.4µM*
Cc1cccn2c(=O)c3cc(C#N)c(=O)n(Cc4cccnc4)c3nc12	8.2µM*	3.0	i	30.8	2.59µM*	i
CC1(C)CC(=O)C(C(c2cc([N+](=O)[O-])ccc2Cl)C2C(=O)CC(C)(C)CC2=O)C(=O)C1	11.6µM*	-4.6	i	5.8	?	i
Cc1ccc2nc(NC(=O)c3ccc(OCC4CCCO4)cc3)sc2c1 (stereo not drawn)	-1.6%	49.1*	?	65.0	20.6%	?
O=[N+]([O-])c1cccc(N/N=C/c2cc([N+](=O)[O-])ccc2O)c1	-8.2%	-3.7	i	?	?	i
Cc1ccccc1CN1c2ccccc2-c2nc(SCC(=O)c3ccccc3)ncc2S1(=O)=O	·	3.2	i	·	·	i
C[C@@H]1CN([C@H](C)CO)C(=O)c2cc(Br)cnc2O[C@@H]1CN(C)Cc1ccc(-c2ccccc2)cc1	·	0.3	?	-10.4	·	?
COc1ccc(CNC(=O)CCCn2nc(C)c([N+](=O)[O-])c2C)cc1OC	-4.5%	1.8	i	-2.4	-1.1%	?
Nc1ccccc1SC(CC(=O)c1ccccc1)c1ccc([N+](=O)[O-])cc1 (stereo not drawn)	·	-7.0	20.6µM*	-51.4*	·	i
CN(C)c1ccc(NC(=O)CSc2nnc(-c3cccs3)n2Cc2ccco2)cc1	2.6%	5.7	?	-13.7	26.9%	7.31µM*
COc1ccc(-n2ncc(C(=O)NCc3ccccc3)c2C2CCN(C(=O)OC(C)(C)C)CC2)cc1	·	7.1	i	·	·	i
c1ccc(-c2cc3c(N4CCOCC4)ncnc3s2)cc1	?	4.6	i	39.5	13µM*	?
CCCCCCC1CC(CCc2nc(=S)[nH][nH]2)C(=O)O1 (stereo not drawn)	-3.9%	-1.6	i	-12.7	-2.5%	i
NC(=S)N/N=C/c1ccc(C(F)(F)F)cc1	·	-7.9	23.1µM*	-15.5	?	5.8µM*
SMILES	SW480 rereplic	D3 ag	KB-3-1 cytotox	D3 antag	MCF10A rereplic	KB-V1 MDR tox
NC(=O)CSc1ncc2c(n1)-c1ccccc1N(Cc1ccc(F)cc1)S2(=O)=O	·	1.2	i	·	·	i
Cc1ccc(OCCn2nnc3sc4c(c3c2=O)CCC(C(C)(C)C)C4)cc1 (stereo not drawn)	·	9.6	i	·	·	i
Cc1ccccc1Nc1nc(NCc2ccco2)c2ccccc2n1	?	-11.1	?	-2.3	?	11.6µM*
O=C(Nc1ccc(F)cc1)NC1(C(=O)NCc2ccc3c(c2)OCO3)CCCCC1	0.2%	2.7	i	-14.8	?	16.4µM*
Cn1c(=O)n(C)c2cc(CNCc3ccccc3Cl)ccc21	·	-16.5	i	·	·	i
O=C(Nc1cc(C(F)(F)F)ccc1N1CCOCC1)c1ccncc1	-11.3%	5.1	i	8.3	11.9%	i
N[C@@H](Cc1ccc(O)cc1)c1nnc([C@H](CO)NC(=O)C2CCNCC2)o1	?	33.0*	i	5.2	-3.5%	i
OC(COc1cccc2ccccc12)CN1CCN(c2ccccc2)CC1 (stereo not drawn)	-4.4%	34.9*	i	-54.4*	7.9%	i
COc1ccc(-n2nc(C(=O)c3cccs3)cc(-c3nc4ccccc4[nH]3)c2=N)cc1	?	-6.3	?	-55.7*	6.6%	16.4µM*
CCOc1ccccc1N1CCN(CC(O)COC2CCCc3ccccc32)CC1 (stereo not drawn)	?	-22.2	i	-88.8*	15.6%	i
CC(=O)N1CCC2(CC1)CC(=O)c1cc(OCC(=O)N3CCCC3)ccc1O2	1.9%	2.0	i	-7.9	-5.0%	i
CC(C)Cn1c(N)c(C(=O)COC(=O)C2CC(=O)N(Cc3ccccc3Cl)C2)c(=O)n(C)c1=O (stereo not drawn)	-0.8%	39.0*	i	58.4	7.5%	i
C=CS(=O)(=O)N(Cc1ccccc1)[C@H](CO)CC(C)C	7.6%	-0.5	?	-5.5	9.1%	i

Bioassay records (PubChem BioAssay)
